Inconclusive results are not listed. Activity calls are given as the source filed them. The call rests on the fitted dose curve; in most records, active means well fitted curve in the direction sought with a large enough effect in the main read-out, with a control signal flat (not every such curve was filed as active); inconclusive means small, poorly fitted or top-dose-only effect, or effect the other way, or a change in a side signal; inactive means no such curve, though single readings can be large or run the other way. Residues, ends and D or L forms follow the SMILES beside them. *: point of attachment. Cbz = O=C(OCc1ccccc1)*

The source of these data is PubChem BioAssay (NCATS).

The nature of the assay: qHTS Validation Assay to Find Inhibitors of Chronic Active B-Cell Receptor Signaling (AID 485345). The note with it: ABC-DLBCL cells, chronic BCR signaling reporter, CBG luciferase; series mostly up to 46.1 µM. Put shortly:
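Read-out: ratio of filter-corrected green (IkappaBalpha fusion) to red (native) luciferase signal in doxycycline-induced TMD8 cells after 4 h at 37C. Titration spanned 46 uM–3 nM; Data were normalised to basal cells and 10 uM MG-132 wells.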
As to `N=C(N)c1ccc(OCCCCCOc2ccc(C(=N)N)cc2)cc1` (tested in a mixture with another compound), the result was inactive.

For `CC(O)C(O)[C@H]1CNc2nc(N)[nH]c(=O)c2N1` (some centres not stated), the call was inactive. As to `CC(=O)SC1CC2=CC(=O)CC[C@]2(C)C2CC[C@@]3(C)C(CC[C@@]34CCC(=O)O4)C12` (some centres not stated), the compound was classed as inactive. Next, `COc1ccc(CCn2nnnc2C2(c3ccc(C)cc3)CC2)cc1`: “inactive”; `CC(C)[C@@H]1CC[C@@H](C)C[C@@H]1P(=O)(c1ccccc1)c1ccccc1`: “inactive”; `CCCn1c(=O)c(C)cn2nc(N)nc12`: “inactive”. Next, `O=c1[nH]c(=O)c2nc3ccccc3nc2[nH]1`: “inactive”; `CC(C)C[C@H](NC(=O)C1OC1C(=O)O)C(=O)NCCCCN=C(N)N` (some centres not stated): “inactive”. Regarding `O=C(O)CCC/C=C\C[C@@H]1[C@@H](/C=C/[C@H](O)C2Cc3ccccc3C2)[C@@H](F)C[C@@H]1O`, the compound was called inactive. As to `CC(C)[C@H](NC(=O)OCc1ccccc1)C(=O)N[C@H](C=O)Cc1ccccc1` (Cbz-Val-Phe-aldehyde), the call was inactive. `N[C@H](C(=O)O)[C@H](Cc1ccccc1)C(=O)O`: the result was inactive.

Take `CC(=O)O[C@H]1Cc2ccccc2N(C(N)=O)c2ccccc21`: the compound was classed as inactive.

Take `NC[C@@H]1O[C@H](c2ccccc2)Cc2c1ccc(O)c2O`: the outcome was inactive. Next, `Nc1nc2c(nc(Br)n2C2OC3COP(=O)(O)O[C@@H]3C2O)c(=O)[nH]1` (some centres not stated): “inactive”; `NCC(O)C1CCCCCCC1` (configuration not stated): “inactive”; `CCN(c1nc(N)c(C(=O)N=C(N)N)nc1Cl)C(C)C`: “inactive”. As for `CC(C)NC[C@H](O)COc1cccc2ccccc12`, the call was inactive.
